FadD28 FP inh – inhibitors of Mycobacterium tuberculosis FadD28 bisubstrate binding | hit rate 0.22% among 360,000 | AID 588549 | inhibition, % at 12.5 µM | FadD28 bisubstrate probe binding, fluorescence polarization; in the data active = inhibition above about 8.5%, passing the limit was not always enough; inconclusive = no clear call, values can overlap the other calls
PrPC surface inh – reduces human prion protein on the cell surface. inhibition, % at 13.8 µM. hit rate 0.43% among 370,000. cell surface PrPC, TR-FRET read-out; in the data active = inhibition above about 24%; note: 0% = median of the test wells and 100% = reference compound wells
Mtb UGM inh – blocks M. tuberculosis UGM enzyme; P9WIQ1; purified UGM, fluorescence polarization probe displacement; inhibition, % at 10 µM; hit rate 0.06% among 320,000; AID 504406; in the data active = inhibition above about 10%, passing the limit was not always enough; inconclusive = no clear call, values can overlap the other calls
PrP 5UTR inh – inhibition of PrP 5' UTR reporter expression; inhibition, % (test concentration not listed); AID 488862; hit rate 0.35% among 340,000; cell-based PrP 5' UTR mRNA reporter, plate reader; in the data active = inhibition above about 52%; note: 0 = median of the neutral control wells
Rv3671c inh – inhibits the M. tuberculosis serine protease Rv3671c | P9WHR9 | hit rate 0.048% among 320,000 | inhibition, % at 5.96 µM | AID 2606; in the data active = inhibition above about 38%;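 note: extracellular domain of Rv3671c used as enzyme; 0% = enzyme with DMSO and 100% = no enzyme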
Target sequence (P9WHR9 whole entry, looked up, the tested form may be a part): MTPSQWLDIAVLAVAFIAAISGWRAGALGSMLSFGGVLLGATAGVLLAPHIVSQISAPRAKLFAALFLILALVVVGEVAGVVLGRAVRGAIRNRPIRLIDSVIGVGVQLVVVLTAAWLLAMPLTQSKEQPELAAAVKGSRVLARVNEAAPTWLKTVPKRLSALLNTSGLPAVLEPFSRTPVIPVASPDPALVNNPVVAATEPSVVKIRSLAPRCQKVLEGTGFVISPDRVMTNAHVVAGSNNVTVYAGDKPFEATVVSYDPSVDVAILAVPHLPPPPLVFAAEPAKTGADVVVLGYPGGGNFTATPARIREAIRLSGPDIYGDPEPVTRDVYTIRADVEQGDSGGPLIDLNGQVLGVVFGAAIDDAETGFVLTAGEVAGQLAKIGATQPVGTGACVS
PriA SSB inh – inhibitors of Klebsiella pneumoniae PriA binding to SSB C-terminal tail. AlphaScreen SSBct-PriA binding, biotinylated peptide. inhibition, % at 33 µM. hit rate 0.6% among 430,000; in the data active = inhibition mostly above about 37%, no sharp cut-off; inactive = mostly below about 20%;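 note: plate controls were negative control peptide for no effect and reference peptide for full effect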
PrPC confirm – cell surface PrPC inhibition, TR-FRET confirmation. shares compounds with PrPC surface inh. cell surface PrPC level. inhibition, % at 13.8 µM. hit rate 65% among 1,500; in the data active = inhibition above about 25%
LD9 tox – LD9 cell cytotoxicity, PrPc inhibitor counter-screen | LD9 cells cytotoxicity, luminescence viability | inhibition, % at 13.8 µM | shares compounds with PrPC surface inh | hit rate 29% among 1,500; in the data active = inhibition above about 9.5%
Starred values were filed as active, the others as inactive; ? = inconclusive; . = not tested or not shown. In the library only some 1.2% were active in any assay of this set; here they are far more common.

SMILES	FadD28 FP inh	PrPC surface inh	Mtb UGM inh	PrP 5UTR inh	Rv3671c inh	PriA SSB inh	PrPC confirm	LD9 tox
O=C(O)c1ccc(-c2ccc(C=c3sc4nc5ccccc5n4c3=O)o2)cc1Cl	.	.	.	.	.	-6	.	.
CCOC(=O)c1ccc(NC(=O)C2CCCN(S(=O)(=O)c3ccc(F)cc3)C2)cc1 (centres undefined)	-1	30*	.	-15	-3	8	18	2
NC(Cc1cccs1)=NOC(=O)COc1ccccc1Cl	.	.	.	.	.	-112	.	.
C[C@@]12C(=O)N(c3cccc(F)c3)C(=O)N1[C@@H]1c3ccccc3OC[C@@H]1[C@H]2c1ccccc1	-1	29*	0	-21	-3	-1	16	-1
CCOc1ccc(/C(O)=C2/C(=O)C(=O)N(c3ccccn3)C2c2ccc(C)cc2)c(C)c1 (centres undefined)	.	40*	-1	-8	0	.	52*	-3
O=C(CSc1nc(Cc2ccccc2)nc2ccccc12)Nc1ccc2c(c1)OCCO2	0	31*	4	-21	-8	-1	71*	-9
O=C1C(Nc2ccc(O)cc2)=C/C(=N/S(=O)(=O)c2cccs2)c2ccccc21	3	46*	.	-9	.	.	59*	99*
Cc1nn(-c2ccccc2Cl)c(Cl)c1C=NNc1nc2ccccc2s1	.	.	.	.	.	-7	.	.
CCN(CC)CCn1cc(N)cn1	.	.	.	.	.	-5	.	.
Cc1cc2cc(CNC(=O)c3ccc(S(=O)(=O)N4CCCC4)cc3)ccc2n1C	1	37*	-1	-11	-1	-3	68*	3
S=c1[nH]nc(C2CCCCC2)n1/N=C/c1cccc(Br)c1	-3	-4	0	-4	-3	.	.	.
COc1ccc(N2CC(NC(=O)N3CCC(O)CC3)CC2=O)cc1OC (centres undefined)	.	.	.	.	.	-6	.	.
CC(=O)N1CCCc2cc(S(=O)(=O)N3CCCC(C(=O)Nc4cccc(F)c4)C3)ccc21 (centres undefined)	-3	36*	2	-11	-8	13	24*	11*
O=C(Nc1nc(-c2ccccn2)cs1)c1ccccc1-n1cnnn1	-3	28*	0	26	-11	81*	27*	20*
Cn1cccc1/C=N\NC(=O)Cc1ccc(Br)c2ccccc12	-2	31*	3	6	0	.	35*	0
COc1cccc2c(=O)c(C(=O)NCCc3ccccc3)c[nH]c12	-3	25*	.	-41	.	-7	12	-4
Cn1cnc([N+](=O)[O-])c1S(=O)(=O)c1ccc(Cl)cc1	0	37*	.	-20	.	-3	0	91*
CCCCCCCCCCCCCCCC[n+]1ccccc1	32*	28*	.	10	.	-2	39*	36*
C#CCSc1nnnn1-c1cccc(Cl)c1	-4	0	1	-19	2	-24	.	.
Nn1c(SCc2ccc(Br)cc2)nnc1-c1n[nH]c2c1CCC2	.	25*	.	.	.	.	19	8
COC(=O)CCCCCc1ccc(C(C)=O)s1	0	63*	2	-11	-3	-14	77*	0
Cc1ccc(NS(=O)(=O)c2cc(C(=O)NCc3ccccn3)ccc2Cl)cc1	-5	40*	-1	-29	-3	-15	35*	-6
CCOc1ccc(NC(=O)CSc2oc(-c3ccc(C)cc3)nc2S(=O)(=O)c2ccccc2)cc1	.	.	.	.	.	-22	.	.
O=C(CSc1ncnc2ccccc12)Nc1ccc2c(c1)OCCO2	-2	40*	1	-51	5	-15	50*	-6
COc1ccc(NC(=O)CCSc2ccc3ccccc3n2)cc1	-2	56*	-1	-16	-8	-8	75*	-2
SMILES	FadD28 FP inh	PrPC surface inh	Mtb UGM inh	PrP 5UTR inh	Rv3671c inh	PriA SSB inh	PrPC confirm	LD9 tox
O=S(=O)(NC1c2cccc3cccc(c23)C1N1CCN(CCO)CC1)c1ccccc1 (centres undefined)	-1	34*	.	-4	.	-5	16	4
Cc1ccc(C(=O)Nc2nc(-c3ccccn3)cs2)o1	-2	6	-1	25	7	18	.	.
O=C(Cc1cccc2ccccc12)N1CCN=C1SCc1ccc(Br)cc1	.	.	.	.	.	1	.	.
COc1ccc(C(N)c2csc(NC(=O)Nc3ccccc3C(C)(C)C)n2)cc1 (centres undefined)	1	30*	.	.	.	.	7	-6
O=C(CCc1ccccc1)N1CCN(c2ccc(N3CCOCC3)nn2)CC1	.	.	.	.	.	-12	.	.
CS(=O)(=O)c1ccc(NC(=O)C2CCN(c3cc(C4CC4)ncn3)CC2)cc1	.	.	.	.	.	-12	.	.
CC(Sc1ncnc2ccccc12)C(=O)Nc1ccc2c(c1)OCCO2 (centres undefined)	-3	43*	-5	-8	1	-7	28*	4
O=C1NC(=NS(=O)(=O)Cc2ccccc2)S/C1=C/c1cccc([N+](=O)[O-])c1	.	.	.	.	.	-16	.	.
CC(=O)c1cccc(NS(=O)(=O)c2ccc(-c3cnc(C4CC4)o3)cc2)c1	-3	30*	3	-42	-2	1	22	19*
O=S(=O)(NCCn1ccc(-c2ccncc2)n1)c1ccc(C(F)(F)F)cc1	.	.	.	.	.	10	.	.
COc1ccc(N(C(C)C(=O)N2CCCC2)S(C)(=O)=O)cc1 (centres undefined)	-2	50*	-1	-19	-3	-21	0	-8
CCOc1cccc(N2C(=O)/C(=C/c3ccco3)C(=O)NC2=S)c1	3	3	3	3	-5	8	.	.
CC(=NNc1ccc(Cl)c(C(=O)O)c1)c1ccc[nH]1	.	.	.	.	.	-2	.	.
CCc1ccc(NC(=O)C2CCCN(S(=O)(=O)c3ccc4c(c3)CCCN4C(C)=O)C2)cc1 (centres undefined)	-5	25*	-1	-13	-3	1	37*	9
CCOC(=O)c1c(NC(=O)c2ccc(Br)cc2)sc2c1CCC2	.	.	.	.	.	-9	.	.
CC1Cc2ccccc2N1C(=O)CSc1ccccn1 (centres undefined)	-1	-7	.	.	.	.	.	.
CCC1=C(CC2NCCc3ccccc32)CC2c3cc(OC)c(OC)cc3CCN2C1 (centres undefined)	-1	76*	.	7	.	-3	83*	28*
COc1ccc(OC)c(C(=O)Nc2cc(C)nn2C)c1	.	.	.	.	.	-12	.	.
CC1(C)Cc2c(sc(NC(=O)c3ccc(C(=O)c4ccccc4)cc3)c2C(N)=O)C(C)(C)N1	-2	36*	1	-5	-13	7	-15	19*
O=C(c1ccco1)N1CCN(CCCCN2C(=O)c3ccccc3C2=O)CC1	-2	-9	-2	-50	-2	-5	.	.
N#Cc1cccc(C(c2nnnn2C2CCCC2)N2CCCCCC2)c1 (centres undefined)	0	41*	-3	-6	-4	-10	6	-1
Brc1ccc2nc(-c3ccco3)c(Cc3ccccc3)n2c1	-9	37*	.	.	.	.	66*	1

Screens deposited in PubChem by several laboratories.
